Source: PubChem BioAssay (The Scripps Research Institute Molecular Screening Center)
DAX1 inh-1: DAX1 (NR0B1) inhibitors on StAR promoter, primary screen, cell-based, luminescence, SF-1 (NR5A1), full-length DAX-1. HEK293T StAR-luciferase reporter, SF-1/DAX-1 repression relief. inhibition, % at 6.8 µM. 370,000 compounds, 1.1% hits. AID 652010, 2013;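 active = inhibition above the mean over all tested compounds plus 3 SD, cut at about 3.6% in these data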;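 also: 0% = DAX-1 cells with DMSO and 100% = cells lacking DAX-1 with DMSO; higher inhibition means more luminescence from relief of DAX-1 repression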
DAX1 inh-2: DAX1 (NR0B1) inhibitors, primary screen, cell-based, HEK293, Gal4-DAX1, luciferase luminescence; HEK293 Gal4-DAX1 luciferase reporter; inhibition, % at 6.75 µM; 340,000 compounds, 0.99% hits; AID 504766, 2011;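 active = inhibition above the mean over all tested compounds plus 3 SD, cut at about 4.2% in these data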;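 also: 0% = DAX1-transfected cells with DMSO and 100% = empty-vector control cells with DMSO; inhibition shows as a rise in luminescence from relieved DAX1 repression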
Target sequence (P51843 207-470 limits assumed): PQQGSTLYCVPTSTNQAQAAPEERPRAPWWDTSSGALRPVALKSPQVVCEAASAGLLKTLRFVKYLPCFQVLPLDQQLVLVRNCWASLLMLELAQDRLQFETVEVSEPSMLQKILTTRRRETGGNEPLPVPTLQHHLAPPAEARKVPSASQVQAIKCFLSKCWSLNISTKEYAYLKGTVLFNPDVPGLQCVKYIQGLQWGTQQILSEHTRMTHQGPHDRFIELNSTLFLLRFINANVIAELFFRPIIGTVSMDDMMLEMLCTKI
ssDAF12 agonist: S. stercoralis DAF-12 nuclear receptor activators, primary screen, cell-based, luminescence, HEK293, GRIP1 co-expression, lit1-tk-luc; Nuclear hormone receptor DAF-12 (Strongyloides stercoralis); AID 652126, 2013; activation, % at 6.8 µM; HEK293 ssDAF-12/GRIP1 lit1-tk-luc reporter; % of 3 µM dafachronic acid response; 370,000 compounds, 1% hits;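 active = activation above the mean over all tested compounds plus 3 SD, cut at about 0.9% in these data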;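 also: 0% = DMSO-only wells and 100% = 3 µM delta7-dafachronic acid wells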
hgDAF-12 ag: H. glycines DAF-12 receptor agonists, primary screen, cell-based, luminescence, HEK293, GAL4 fusion, UAS-luciferase | Nuclear hormone receptor DAF-12 (Heterodera glycines), GAL4 fusion | HEK293 GAL4-hgDAF12 UAS-luciferase reporter, agonist luminescence; normalized to butyrate control | activation, % at 6.8 µM | 370,000 compounds, 1.8% hits;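 active = activation above a cutoff set at the mean of all screened compounds plus 3 SD, cut at about 10% in these data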;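 also: 0% = DMSO wells and 100% = sodium butyrate wells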
hcDAF-12 act: H. contortus DAF-12 nuclear receptor activators, primary screen, cell-based, luminescence, HEK293, lit1-tk-luc reporter. HEK293 hcDAF-12 lit1-tk-luc reporter; 0% DMSO, 100% Δ7-dafachronic acid. activation, % at 6.8 µM. 370,000 compounds, 1.4% hits. AID 652067, 2013;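 active = activation above the mean of all tested compounds plus 3 SD, cut at about 5.5% in these data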;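 also: 100% = response to 3 µM Δ7-dafachronic acid high control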
The depositor's hits bear a star; · = not tested or not shown; ! = not confirmed by another sample. An excerpt weighted towards active compounds, which were near 4.1% of everything screened.

SMILES	DAX1 inh-1	DAX1 inh-2	ssDAF12 agonist	hgDAF-12 ag	hcDAF-12 act
CCN(C)C1CN(Cc2cn(Cc3ccc(Cl)cc3)nn2)S(=O)(=O)C1 (centres undefined)	0	·	-1	3	0
CCc1ccc2oc(C(=O)Nc3cccnc3)c(C)c2c1	·	5.1*	·	·	·
CN(C)c1ccc(C(=O)Nc2ccc(CN3CCS(=O)(=O)CC3)cc2)cc1	1	1	-2	4	0
O=Cc1c(-c2ccc(F)cc2)nc2ccccn12	0	0	-1	-1	-2
CCOC(=O)CSc1nc2cc3c(cc2cc1C)OCO3	0	0	0	-3	0
CC(=O)Cc1nsc(Nc2ccc(C)cc2)n1	4.2*	3	1	12*	5
COC(=O)C1=C(C)N(Cc2cccc(C(F)(F)F)c2)C(=NCc2cc(OC)c(OC)c(OC)c2)NC1c1cccc(Cl)c1 (centres undefined)	1	·	-1	-1	2
O=C(NNC(=O)C1CC2CCC1C2)c1sc2ccccc2c1Cl (centres undefined)	2	1	0	13*	2
COC(=O)C1=C(C)N(Cc2ccccc2C(F)(F)F)C(=NCC2CC2)NC1CCc1ccccc1 (centres undefined)	-2	·	-1	-1	-1
Cc1onc(-c2ccc(Cl)cc2)c1-c1ccn(S(=O)(=O)c2ccccc2Cl)n1	-1	·	-2	6	0
C[C@@H]1CN([C@@H](C)CO)C(=O)CCCn2cc(nn2)CO[C@H]1CN(C)S(C)(=O)=O	1	·	-1	0	1
CCc1cccc(NC2c3ccccc3C(=O)N2c2ccc(C)cn2)c1 (centres undefined)	3	2	0	12*	4
O=C(O)CSc1nc2c(c(C(F)(F)F)n1)CCCC2	0	5.1*!	-1	1	0
O=c1oc2cc(Cl)ccc2n1CSc1nc2ccccc2s1	3	3	1	12*	6.5*
COP(=O)(O)[C@@H](CC(C)C)NC(=O)OCc1ccccc1	-1	·	-1	2	-2
O=C(Cc1ccc(-c2ccccc2)cc1)Nc1ccccn1	0	0	0	10	2
CCOC(=O)c1cc(S(=O)(=O)N2CCC(C)CC2)cn1C	0	0	-1	-1	0
CC(=O)Nc1cccc(-c2cc(C)c3cc4c(cc3n2)OCO4)c1	1	2	0	7	5.6*
Cc1ccc(S(=O)(=O)n2c(N)nc3ccccc32)cc1	0	0	-1	0	-2
COc1ccc(C(=O)/C=C/c2cn(CC(O)CN3CCN(C)CC3)c3ccccc23)cc1OC (centres undefined)	-1	5.0*	-1	-2	-1
Cc1cc(C)c2c(N)c(C(=O)Nc3ccccc3F)sc2n1	2	5.3*	-1	11*	2
CCCCNS(=O)(=O)/C=C/c1ccc(OC)cc1CNC(=O)OC(C)(C)C	-1	·	0	-1	-2
Cc1ccc(C(=O)NC(Cc2c[nH]c3ccccc23)C(=O)O)o1 (centres undefined)	1	1	0	0	6.1*
Cc1c(C(=O)O)cc(C(C)(C)C)n1CCSCCO	0	6.8*	-1	1	-1
C=CC[C@]12C[C@@]3(O[C@H](c4ccccn4)N=C3C[C@H](c3ccc(OC)cc3)[C@H]1C)N(C1CCN(Cc3ccccc3)CC1)C2=O	1	·	-1	-1	0
SMILES	DAX1 inh-1	DAX1 inh-2	ssDAF12 agonist	hgDAF-12 ag	hcDAF-12 act
CC1(C)Oc2ccc(NC(=O)c3ccco3)cc2O1	2	3	0	11*	3
COc1ccc2oc(=O)c(C(=O)Nc3ccccc3C)cc2c1	2	3	0	12*	4
CC1CCC(NC(=O)c2ccc(S(C)(=O)=O)cc2)CC1 (centres undefined)	1	0	6.4*	3	0
O=C(CNCc1ccccc1Cl)Nc1ccc2c(c1)OCCO2	3	2	-1	12*	0
COC(=O)C[C@H]1CC[C@@H]2[C@H](COc3ccc(NC(=O)c4cccc(Cl)c4)cc3C(=O)N2C)O1	0	·	-1	0	-1
Clc1ccccc1C1=CC(c2ccco2)n2ncnc2N1 (centres undefined)	-1	1	0	0	-2
